Measurements published in PubChem BioAssay.
Activity calls are given as the source filed them.

Columns and labels:
[1] = biological target: Albumin (Bos taurus) (UniProt P02769); assay: bovine serum albumin binders on microarray, profiling panel, artefact control for SMM control protein annotation, biochemical, small-molecule microarray, Alexa647 label, 635/667 nm fluorescence (AID 1118); settings: BSA-A647 binding, fluorescence 635 nm, higher = more signal;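 note: score merges 667 nm emission intensity and signal-to-noise per printed compound spot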
Sequence of Albumin (Bos taurus) (P02769 whole entry, looked up): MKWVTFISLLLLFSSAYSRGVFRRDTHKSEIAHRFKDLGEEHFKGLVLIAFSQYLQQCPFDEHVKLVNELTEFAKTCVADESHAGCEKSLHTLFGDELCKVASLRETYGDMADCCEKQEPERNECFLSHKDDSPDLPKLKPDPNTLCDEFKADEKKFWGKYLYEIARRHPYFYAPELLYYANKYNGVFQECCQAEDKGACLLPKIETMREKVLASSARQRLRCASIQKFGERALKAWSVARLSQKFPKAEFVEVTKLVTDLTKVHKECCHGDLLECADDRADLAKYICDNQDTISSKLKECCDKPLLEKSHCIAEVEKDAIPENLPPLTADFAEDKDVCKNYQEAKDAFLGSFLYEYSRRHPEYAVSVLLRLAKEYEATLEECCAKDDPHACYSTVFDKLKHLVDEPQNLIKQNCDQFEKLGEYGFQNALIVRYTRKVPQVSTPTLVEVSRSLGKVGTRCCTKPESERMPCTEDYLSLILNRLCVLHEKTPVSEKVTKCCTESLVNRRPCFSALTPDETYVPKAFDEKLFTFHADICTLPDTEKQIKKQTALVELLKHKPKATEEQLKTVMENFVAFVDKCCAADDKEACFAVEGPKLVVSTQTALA

[2] = small-molecule microarray binders of probe aXIP, primary screen, biochemical, NeuroSMM set, 635/667 nm fluorescence (AID 1119); settings: higher = more signal, called active from +8 up or from −8 down;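 note: probe is the protein aXip251-270 applied at 1 µg/mL to compound-printed slides; binding of probe to printed compounds measured as 667 nm fluorescence plus signal to noise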
[3] = small-molecule binders of probe aNOTCH3, primary screen, biochemical, small-molecule microarray, 635/667 nm fluorescence (AID 1120); settings: higher = more signal;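 note: probe is a biotin-tagged antibody raised against NOTCH3 rather than NOTCH3 protein; score merges spot fluorescence near 667 nm with spot signal to noise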
[4] = small-molecule binders of probe aNOTCH2, primary screen, biochemical, small-molecule microarray, 635/667 nm fluorescence (AID 1121); settings: higher = more signal;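 note: score merges feature fluorescence read at 667 nm with its signal to noise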
[5] = biological target: Carbonic anhydrase 2 (Homo sapiens) (UniProt P00918); assay: CAII small-molecule binders, profiling panel, biochemical, small-molecule microarray, Alexa647-labelled CAII (AID 1122); settings: CAII-A647 binding fluorescence, higher = more signal
[6] = COS7 lysate on small-molecule microarray, probe aHis, 635 nm (AID 1123); settings: COS7 cell lysate, fluorescence, higher = more signal;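 note: z-score combines 667nm fluorescence intensity with signal-to-noise per printed compound spot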
[7] = compound binding in COS7 lysate, probe aLAP1, primary screen, cell lysate, small-molecule microarray (AID 1124); settings: probe aLAP1, fluorescence, higher = more signal;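 note: lysate comes from COS7 cells expressing LAP1 and is applied at 0.3 µg/mL; score merges spot fluorescence near 667 nm with signal-to-noise over triplicate slides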
[8] = test system: Sam68 (KHDRBS1); assay: Sam68 small-molecule binders, primary screen, biochemical, small-molecule microarray, 635 nm fluorescence (AID 1125); settings: small-molecule microarray binding, higher = more signal;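 note: score merges 667 nm channel intensity with signal to noise over triplicate slides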
[9] = test system: Chordin-like protein 2 (CHRDL2); assay: CHRDL2 small-molecule binders, primary screen, biochemical, small-molecule microarray, 635 nm fluorescence (AID 1126); settings: small-molecule microarray binding, fluorescence 635 nm; higher = more signal;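 note: printed compound slides probed with Chrdl2 protein at 4 µg/mL for 1 h at 4 C; score merges 667 nm emission intensity with signal to noise over three replicate slides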
[10] = biological target: Concanavalin-A (Canavalia ensiformis) (UniProt P02866); assay: ConA small-molecule binders, primary screen, artefact control for SMM control protein annotation, biochemical, small-molecule microarray, Alexa647 label, 635 nm (AID 1127); settings: ConA-A647 binding fluorescence, higher = more signal;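 note: z combines 667 nm emission intensity with signal-to-noise across three replicate slides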
Sequence of Concanavalin-A (Canavalia ensiformis) (P02866 whole entry, looked up): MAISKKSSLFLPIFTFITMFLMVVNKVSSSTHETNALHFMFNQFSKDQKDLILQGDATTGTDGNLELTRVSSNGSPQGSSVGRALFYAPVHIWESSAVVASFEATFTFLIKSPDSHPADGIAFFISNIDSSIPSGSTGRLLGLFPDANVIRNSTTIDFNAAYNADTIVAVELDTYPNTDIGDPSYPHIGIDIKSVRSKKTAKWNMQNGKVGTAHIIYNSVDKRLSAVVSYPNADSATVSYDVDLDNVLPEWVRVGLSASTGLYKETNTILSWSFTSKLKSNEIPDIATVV

SMILES	composite z-score [1]	composite Z-score [2]	composite z-score [3]	composite z-score [4]	composite z-score [5]	composite z-score [6]	composite z-score [7]	composite z-score [8]	composite z-score [9]	composite z-score [10]
COCC(=C=CC[C@@H](O)c1ccc(OCCO)cc1)CCO	-0.201	1.21 (inactive)	-0.17	-0.0859	0.838	1.25	0.83	0.847	0.136	-0.139
[N-]=[N+]=NCc1ccccc1C[C@]1(C(=O)N2CCOCC2)COC(c2ccc(OCCCO)cc2)=N1	0.754	-0.592 (inactive)	0.139	0.126	0.71	0.969	0.262	1.22	-0.202	0.468
C=CCNC(=O)[C@H]1[C@@H]2C(=O)O[C@@H](c3ccccc3)[C@@H](c3ccccc3)N2[C@@H](c2ccc(O)cc2)[C@]12C(=O)N(C(=O)OCCOC)c1ccc(C#CCC(C(=O)OC)C(=O)OC)cc12	0.675	1.04 (inactive)	0.0904	-0.154	0.378	2.05	0.775	1.3	0.822	0.96
COC(=O)[C@@]1(Cc2ccccc2)[C@H]2c3cc(C(=O)N(C)C)n(CCn4cc([N+](=O)[O-])nc4C)c3C[C@H]2CN1C(=O)c1ccccc1	0.89	0.0327 (inactive)	0.16	-0.0254	0.888	2.56	0.697	1.1	-0.113	0.526
C=C[C@@H](OC)[C@H](OC(=O)Nc1ccc(OC)cc1)c1ccc(OC)c(O)c1	-0.787	0.43 (inactive)	-0.246	-0.203	0.415	1.36	0.0218	-0.853	-0.96	-0.613
C=CCNC(=O)[C@H]1[C@@H]2C(=O)O[C@@H](c3ccccc3)[C@@H](c3ccccc3)N2[C@@H](c2ccc(OCCO)cc2)[C@]12C(=O)Nc1ccc(C#CCNC(N)=O)cc12	0.601	-0.262 (inactive)	0.103	-0.0624	0.587	0.261	-0.113	1.18	-0.269	1.1
